# Results taken from ChEMBL document CHEMBL3988442, “University of Dundee, Small-Polar-MMV Screening Library” (2021).
# For some of these results: Entries with a potency or affinity are not part of this list.
# Assays:
# Parameters in all cases: scale not given: direction of the effect not stated beside the values
# [1] = target: Protein translocase subunit SecA (Escherichia coli (strain K12)) (UniProt P10408); assay: Assay to Identify E. coli SecA ATPase Inhibitors; type: functional; conditions: 30 µM
# [2] = target: T1, Ubiquitin-activating enzyme e1, putative (Leishmania donovani (strain BPK282A1)) (UniProt E9BSI1); assay: Leishmania donovani Ubiquitin Activating Enzyme (LdE1); type: functional; conditions: 30 µM
# T1 sequence (whole entry): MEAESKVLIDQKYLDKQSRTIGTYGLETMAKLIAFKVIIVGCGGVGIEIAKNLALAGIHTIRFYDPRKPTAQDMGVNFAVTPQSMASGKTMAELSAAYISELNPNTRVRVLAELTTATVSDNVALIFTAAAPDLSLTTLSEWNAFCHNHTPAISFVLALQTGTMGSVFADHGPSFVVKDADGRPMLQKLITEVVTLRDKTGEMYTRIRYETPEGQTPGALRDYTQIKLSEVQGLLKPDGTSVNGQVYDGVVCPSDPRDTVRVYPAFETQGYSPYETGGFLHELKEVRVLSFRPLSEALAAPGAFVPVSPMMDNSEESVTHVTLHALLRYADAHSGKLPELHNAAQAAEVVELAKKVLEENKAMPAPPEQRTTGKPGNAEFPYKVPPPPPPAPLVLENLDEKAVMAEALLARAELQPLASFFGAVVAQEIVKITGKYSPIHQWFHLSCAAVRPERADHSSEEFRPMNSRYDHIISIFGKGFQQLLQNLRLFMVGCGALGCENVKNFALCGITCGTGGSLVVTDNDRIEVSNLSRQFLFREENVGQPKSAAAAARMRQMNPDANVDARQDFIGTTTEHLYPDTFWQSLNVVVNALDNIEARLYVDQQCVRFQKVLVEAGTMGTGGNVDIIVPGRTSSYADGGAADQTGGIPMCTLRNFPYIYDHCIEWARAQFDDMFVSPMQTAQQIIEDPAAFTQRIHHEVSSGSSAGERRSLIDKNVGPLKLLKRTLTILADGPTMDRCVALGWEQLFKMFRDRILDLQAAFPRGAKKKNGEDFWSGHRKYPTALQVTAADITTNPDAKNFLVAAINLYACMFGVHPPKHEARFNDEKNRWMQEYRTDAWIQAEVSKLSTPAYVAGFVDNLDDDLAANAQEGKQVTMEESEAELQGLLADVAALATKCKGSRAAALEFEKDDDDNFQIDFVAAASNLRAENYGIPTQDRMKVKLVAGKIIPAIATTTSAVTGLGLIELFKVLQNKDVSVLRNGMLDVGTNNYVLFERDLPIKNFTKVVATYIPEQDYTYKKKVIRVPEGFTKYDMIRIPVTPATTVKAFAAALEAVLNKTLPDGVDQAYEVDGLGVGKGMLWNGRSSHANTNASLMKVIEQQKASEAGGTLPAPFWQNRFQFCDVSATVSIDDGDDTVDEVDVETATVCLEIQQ
# [3] = target: AMP-activated protein kinase, AMPK (Homo sapiens) (UniProt P54646+O43741+P54619+Q9UGJ0+Q9Y478+Q13131+Q9UGI9); assay: AMP-dependent Kinase enzyme assay. An in vitro enzyme assay that detects ADP turnover that is directly proportional to AMPK activity. This uses naive AMPK that is activated during the assay with MK-8722; type: functional; conditions: 30 µM
# [4] = target: Sialic acid-binding Ig-like lectin 9 (Homo sapiens) (UniProt Q9Y336); assay: Hs-Siglec9 ALPHAscreen SOP 20170721; conditions: 10 µM
# Trypanosoma cruzi = assay: Trypanosoma cruzi phosphomannomutase and mannose-1-phosphate guanylyltransferase assay; type: functional; conditions: 10 µM
# [5] = target: T2, Arginase-2, mitochondrial (Homo sapiens) (UniProt P78540); assay: in vitro enzyme assay to detect the production of urea directly proportional to the activity of Arginase II; type: functional; conditions: 33.3 µM; note: in the data most compounds retested in dose-response had high values
# T2 sequence (whole entry): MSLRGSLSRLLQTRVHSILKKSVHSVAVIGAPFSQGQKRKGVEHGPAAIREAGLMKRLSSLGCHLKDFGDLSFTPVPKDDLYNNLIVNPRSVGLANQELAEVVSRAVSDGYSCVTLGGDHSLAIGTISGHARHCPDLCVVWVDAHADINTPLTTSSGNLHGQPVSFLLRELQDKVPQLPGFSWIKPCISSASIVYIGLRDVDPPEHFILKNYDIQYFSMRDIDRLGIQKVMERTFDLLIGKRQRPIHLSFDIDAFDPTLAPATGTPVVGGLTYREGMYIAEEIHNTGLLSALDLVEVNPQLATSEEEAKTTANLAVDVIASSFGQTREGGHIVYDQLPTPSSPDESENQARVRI
# [6] = target: T3, Proteasome subunit beta (Trypanosoma cruzi) (UniProt O96673); assay: Trypanosoma cruzi proteasome chymotrypsin-like activity (TcProtChymo) assay.; note: in the data most compounds retested in dose-response had high values; type: functional; conditions: 9.37 µM
# T3 sequence (whole entry): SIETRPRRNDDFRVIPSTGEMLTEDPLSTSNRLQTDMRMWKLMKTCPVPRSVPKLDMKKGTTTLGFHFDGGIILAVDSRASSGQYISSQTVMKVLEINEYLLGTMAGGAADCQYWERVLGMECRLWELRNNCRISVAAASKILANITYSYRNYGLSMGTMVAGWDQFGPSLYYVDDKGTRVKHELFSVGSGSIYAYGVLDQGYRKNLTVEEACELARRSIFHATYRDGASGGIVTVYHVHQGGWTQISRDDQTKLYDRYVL
# Homo sapiens = species on record: Homo sapiens; assay: To identify inhibition of the IFN signalling (Jak-Stat) pathway via expression of an eGFP reporter gene under the control of an IFN-stimulated response element (ISRE) containing MxA promoter.; type: functional; conditions: 30 µM
# [7] = target: T4, Tyrosyl-tRNA synthetase, putative (Trypanosoma cruzi (strain CL Brener)) (UniProt Q4DSP6); assay: Trypanosoma cruzi tyrosyl tRNA synthetase (TcYRS) _High Tyrosine SOP; type: functional; conditions: 30 µM; note: in the data most compounds retested in dose-response had high values
# T4 sequence (whole entry): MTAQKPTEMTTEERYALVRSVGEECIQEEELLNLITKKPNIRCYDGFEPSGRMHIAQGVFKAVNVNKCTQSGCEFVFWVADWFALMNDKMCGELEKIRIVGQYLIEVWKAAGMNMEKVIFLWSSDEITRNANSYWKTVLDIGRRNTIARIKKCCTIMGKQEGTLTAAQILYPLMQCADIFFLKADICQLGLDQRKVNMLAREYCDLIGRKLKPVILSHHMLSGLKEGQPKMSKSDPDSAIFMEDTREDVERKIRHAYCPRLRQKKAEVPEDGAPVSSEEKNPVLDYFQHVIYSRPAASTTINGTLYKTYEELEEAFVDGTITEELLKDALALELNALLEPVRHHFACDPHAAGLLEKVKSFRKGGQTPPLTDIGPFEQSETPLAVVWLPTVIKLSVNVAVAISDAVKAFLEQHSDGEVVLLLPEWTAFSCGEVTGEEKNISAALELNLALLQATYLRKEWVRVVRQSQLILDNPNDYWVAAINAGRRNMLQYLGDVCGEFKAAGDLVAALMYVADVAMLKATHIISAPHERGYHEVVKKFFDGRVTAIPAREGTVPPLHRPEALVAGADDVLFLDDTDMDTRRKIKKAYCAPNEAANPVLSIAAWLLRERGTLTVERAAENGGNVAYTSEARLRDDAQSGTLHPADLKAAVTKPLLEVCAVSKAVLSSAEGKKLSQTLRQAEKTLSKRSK
# [8] = target: T4, Tyrosyl-tRNA synthetase, putative (Trypanosoma cruzi (strain CL Brener)); assay: Trypanosoma cruzi tyrosyl tRNA synthetase (TcYRS) SOP; type: functional; conditions: 30 µM
# [9] = target: Chromo domain-containing protein 1 (Saccharomyces cerevisiae (strain ATCC 204508 / S288c) (Baker's yeast)) (UniProt P32657); assay: ScCHD-1 Enzyme Inhibition Assay; type: functional; conditions: 30 µM; note: in the data most compounds retested in dose-response had high values
# Sequence of Chromo domain-containing protein 1 (Saccharomyces cerevisiae (strain ATCC 204508 / S288c) (Baker's yeast)) (P32657 whole entry, the tested form may be a part): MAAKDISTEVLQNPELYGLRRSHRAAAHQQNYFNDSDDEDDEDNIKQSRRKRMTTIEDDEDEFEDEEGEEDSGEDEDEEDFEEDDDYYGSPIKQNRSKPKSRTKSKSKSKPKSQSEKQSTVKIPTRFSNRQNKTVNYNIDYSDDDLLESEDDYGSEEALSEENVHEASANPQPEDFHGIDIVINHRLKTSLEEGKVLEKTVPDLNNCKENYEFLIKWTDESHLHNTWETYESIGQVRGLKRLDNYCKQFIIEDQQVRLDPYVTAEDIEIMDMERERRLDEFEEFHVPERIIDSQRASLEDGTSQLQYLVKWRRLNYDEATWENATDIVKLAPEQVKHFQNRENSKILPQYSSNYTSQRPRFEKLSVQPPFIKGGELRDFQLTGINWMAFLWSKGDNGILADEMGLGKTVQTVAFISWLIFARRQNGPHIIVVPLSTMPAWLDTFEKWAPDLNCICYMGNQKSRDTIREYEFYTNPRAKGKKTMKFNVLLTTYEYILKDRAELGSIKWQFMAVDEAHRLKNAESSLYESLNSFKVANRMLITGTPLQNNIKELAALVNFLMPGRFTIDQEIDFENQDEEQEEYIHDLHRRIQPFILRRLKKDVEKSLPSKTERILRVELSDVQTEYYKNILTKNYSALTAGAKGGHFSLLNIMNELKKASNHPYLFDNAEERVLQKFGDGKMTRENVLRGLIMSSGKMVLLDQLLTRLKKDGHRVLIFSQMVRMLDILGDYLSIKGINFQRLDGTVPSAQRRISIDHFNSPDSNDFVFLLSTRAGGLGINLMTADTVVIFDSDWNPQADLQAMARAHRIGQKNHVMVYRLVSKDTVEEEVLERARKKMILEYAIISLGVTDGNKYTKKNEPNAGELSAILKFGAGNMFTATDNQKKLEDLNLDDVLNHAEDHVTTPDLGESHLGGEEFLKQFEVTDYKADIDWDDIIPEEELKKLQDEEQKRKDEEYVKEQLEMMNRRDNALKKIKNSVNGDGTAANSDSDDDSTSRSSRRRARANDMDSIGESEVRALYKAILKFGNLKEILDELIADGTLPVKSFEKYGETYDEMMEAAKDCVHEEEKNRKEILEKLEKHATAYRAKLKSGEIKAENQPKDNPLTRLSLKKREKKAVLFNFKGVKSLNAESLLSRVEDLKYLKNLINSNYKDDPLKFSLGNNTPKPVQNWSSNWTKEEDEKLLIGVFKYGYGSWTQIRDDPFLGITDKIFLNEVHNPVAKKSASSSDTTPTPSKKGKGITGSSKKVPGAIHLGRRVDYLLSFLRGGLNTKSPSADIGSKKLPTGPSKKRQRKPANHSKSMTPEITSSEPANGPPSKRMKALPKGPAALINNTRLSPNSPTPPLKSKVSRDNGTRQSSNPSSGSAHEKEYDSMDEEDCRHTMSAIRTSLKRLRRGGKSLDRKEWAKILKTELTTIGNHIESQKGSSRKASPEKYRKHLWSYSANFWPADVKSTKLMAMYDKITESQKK
# Sequence of Protein translocase subunit SecA (Escherichia coli (strain K12)) (P10408 whole entry): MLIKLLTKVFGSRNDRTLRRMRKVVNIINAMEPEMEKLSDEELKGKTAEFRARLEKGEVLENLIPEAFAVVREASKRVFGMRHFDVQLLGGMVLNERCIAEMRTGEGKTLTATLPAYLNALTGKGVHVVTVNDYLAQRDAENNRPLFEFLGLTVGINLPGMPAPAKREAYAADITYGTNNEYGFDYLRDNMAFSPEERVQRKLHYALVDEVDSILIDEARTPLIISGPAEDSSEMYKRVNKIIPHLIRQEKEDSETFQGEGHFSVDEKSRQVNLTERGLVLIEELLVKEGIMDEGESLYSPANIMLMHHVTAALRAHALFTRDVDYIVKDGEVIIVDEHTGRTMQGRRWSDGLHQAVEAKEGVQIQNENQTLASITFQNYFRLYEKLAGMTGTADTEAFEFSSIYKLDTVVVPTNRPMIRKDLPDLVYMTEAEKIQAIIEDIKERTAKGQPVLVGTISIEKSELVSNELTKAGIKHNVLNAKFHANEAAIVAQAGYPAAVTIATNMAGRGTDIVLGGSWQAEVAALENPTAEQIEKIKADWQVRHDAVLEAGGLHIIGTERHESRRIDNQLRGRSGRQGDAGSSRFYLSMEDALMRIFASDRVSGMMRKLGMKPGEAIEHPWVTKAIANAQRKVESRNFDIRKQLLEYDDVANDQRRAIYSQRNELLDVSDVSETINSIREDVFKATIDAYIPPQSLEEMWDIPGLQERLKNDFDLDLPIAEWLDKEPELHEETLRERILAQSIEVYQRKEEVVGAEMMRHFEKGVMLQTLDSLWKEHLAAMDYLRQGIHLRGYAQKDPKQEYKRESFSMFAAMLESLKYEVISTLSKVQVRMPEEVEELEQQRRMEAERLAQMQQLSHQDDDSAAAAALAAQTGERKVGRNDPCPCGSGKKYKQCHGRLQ
# Sequence of Sialic acid-binding Ig-like lectin 9 (Homo sapiens) (Q9Y336 whole entry): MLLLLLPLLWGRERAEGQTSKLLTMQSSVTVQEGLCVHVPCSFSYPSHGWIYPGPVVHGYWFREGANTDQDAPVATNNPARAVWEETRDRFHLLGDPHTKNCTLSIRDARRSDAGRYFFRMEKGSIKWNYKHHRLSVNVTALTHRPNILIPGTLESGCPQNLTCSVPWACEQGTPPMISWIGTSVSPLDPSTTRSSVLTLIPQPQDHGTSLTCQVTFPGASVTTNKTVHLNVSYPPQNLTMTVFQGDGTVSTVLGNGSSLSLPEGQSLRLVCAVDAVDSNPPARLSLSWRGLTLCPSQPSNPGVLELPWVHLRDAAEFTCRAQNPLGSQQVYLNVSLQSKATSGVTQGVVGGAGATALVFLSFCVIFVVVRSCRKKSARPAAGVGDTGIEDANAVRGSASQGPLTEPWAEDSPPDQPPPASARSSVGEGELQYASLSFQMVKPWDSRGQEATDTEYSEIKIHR
Structure (SMILES),Percent Effect [1] [%],Percent Effect [2] [%],Percent Effect [3] [%],Percent Effect [4] [%],Percent Effect (Trypanosoma cruzi) [%],Percent Effect [5] [%],Percent Effect [6] [%],Percent Effect (Homo sapiens) [%],Percent Effect [7] [%],Percent Effect [8] [%],Percent Effect [9] [%]
Cc1cc(C)n(CC2CCCN2C(=O)Cc2c(C)noc2C)n1 (stereo unspecified),-7.56,8.11,-14.7,23.5,2.92,-9.62,9.37,15.8,4.43,13.6,-11.4
CNc1cc(CNC(=O)c2ccccn2)nc(-c2ccncc2)n1,-1.08,17.6,3.35,-3.17,2.37,0.696,14.7,2.78,2.15,24.7,-15.3
Cc1nc(C)n(CC2CCCN(CC(=O)Nc3c(C)n[nH]c3C)C2)n1 (stereo unspecified),-1.71,13.2,-0.0642,9.58,3.76,0.766,8.69,-1.17,5.39,17.1,-9.15
Cc1ccc(C(=O)Nc2cc(C(C)C)n[nH]2)cn1,-6.49,5.2,97.8,4.24,-5.06,3.56,10.3,75.7,3.88,9.76,-5.01
COc1cc2cc(C(=O)O)n(C)c2cc1OC,-4.26,-4,7.45,10.6,-0.982,-10,9.61,-15.2,4.23,0,-6.18
Cn1cc(CN2CCc3nc(-c4ccccn4)nc(O)c3C2)cn1,-7.26,2.67,-8.66,8.08,6.69,-3.96,-0.617,-0.651,10.6,29.5,-10.9
CC(C)c1nc(C2CCCN2CC(=O)N2CCNC2=O)no1 (stereo unspecified),-3.33,2.63,-0.208,-4.56,5.26,1.15,1.34,-5.94,-0.49,4.88,-10.2
O=C1CC(c2cccs2)c2snc(C(=O)O)c2N1 (stereo unspecified),-2.26,4.17,-2.53,8.18,4.76,3.09,2.63,1.26,2.1,5.13,-3.46
COCCN1CCC2(CC1)CN(C(=O)N(C)C)c1ccc(C)cc12,-5.7,5.41,-1.76,-3.94,-3.62,2.23,6.83,12.1,0,5.13,0.0767
Cn1cnc2c1CCN(CCCOc1ccc(C#N)cc1)C2,-7.51,2.53,-0.357,-0.18,-2.93,-1.14,5.98,20.4,-0.493,-1.27,-3.4
CCOC(=O)NC(CNC(=O)c1ncccn1)CC(C)C (stereo unspecified),-3.7,8.11,-1.89,31.5,5.96,13.7,11.8,-4.96,4.3,13.6,-6.28
